Laboratory results taken from PubChem BioAssay (NCI).
Compounds without any hit were thinned out: in the full panel of roughly 79,000, 15% have a hit. Active and inactive are the calls of the source. Cut-off read from the data, not from the text of the source: active = growth inhibition above about 70%; inactive = the rest.

Legend:
[1] = NCI Yeast Anticancer Drug Screen. Data for the rad52 strain (AID 147);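 note: 0% = growth of vehicle-treated control cultures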; conditions: S. cerevisiae rad52 mutant growth inhibition, stronger effect = higher value
How it was run: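 Yeast strain carrying a DNA damage repair alteration was exposed to test compounds. Growth inhibition was measured relative to vehicle-treated controls.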

[2] = NCI Yeast Anticancer Drug Screen. Data for the wt1 strain (AID 149);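 note: 0% = growth of vehicle-treated wt1 cultures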; conditions: S. cerevisiae wt1 strain (SPY 50644) growth inhibition, stronger effect = higher value
How it was run: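 wt1 strain grown with compound or vehicle; inhibition taken from the growth difference.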

[3] = NCI Yeast Anticancer Drug Screen. Data for the rad50EPP+ strain (AID 151);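 note: 0% = growth of vehicle-treated control cultures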; conditions: S. cerevisiae rad50 mutant strain, stronger effect = higher value
How it was run: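 Yeast strain carrying rad50 alteration (rad50EPP+) exposed to compounds; growth inhibition measured relative to vehicle-treated controls.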

[4] = NCI Yeast Anticancer Drug Screen. Data for the mgt1 strain (AID 153); conditions: S. cerevisiae mgt1 mutant growth inhibition, stronger effect = higher value
How it was run: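 Yeast mgt1 strain (DNA repair/cell-cycle alteration panel) exposed to compounds; growth inhibition measured relative to vehicle-treated controls.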

[5] = NCI Yeast Anticancer Drug Screen. Data for the rad50 strain (AID 155);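 note: 0% = growth of vehicle-only cultures of the same strain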; conditions: S. cerevisiae rad50 strain growth inhibition, stronger effect = higher value
How it was run: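 DNA repair mutant yeast, compound exposure, growth read-out; inhibition is taken relative to vehicle.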

[6] = NCI Yeast Anticancer Drug Screen. Data for the mec2-1 strain (AID 157); conditions: S. cerevisiae mec2-1 strain, stronger effect = higher value
How it was run: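 mec2-1 yeast strain, carrying an alteration in DNA damage repair or cell cycle control, was exposed to compounds; growth inhibition was measured relative to vehicle-treated controls.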

[7] = NCI Yeast Anticancer Drug Screen. Data for the rad14 strain (AID 159);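 note: 0% = growth of vehicle-treated control cultures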; conditions: S. cerevisiae rad14 strain growth inhibition, stronger effect = higher value
How it was run: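 DNA repair-defective yeast, compound-exposed; % growth inhibition derived by comparison with vehicle-treated controls.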

[8] = NCI Yeast Anticancer Drug Screen. Data for the sgs1 mgt1 strain (AID 161);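 note: 0% = growth of cultures given vehicle only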; conditions: S. cerevisiae sgs1 mgt1 strain, stronger effect = higher value
How it was run: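 Percent growth inhibition was derived by comparing compound-exposed mutant yeast with vehicle-exposed cultures. The strain carries alterations in DNA damage repair.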

[9] = NCI Yeast Anticancer Drug Screen. Data for the CLN2oe strain (AID 163);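 note: 0% = growth of vehicle-only control cultures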; conditions: S. cerevisiae CLN2oe strain, stronger effect = higher value
How it was run: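 Yeast cells carrying a defined cell-cycle control alteration were exposed to test compounds. Growth inhibition was scored against vehicle-treated control cultures.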

[10] = NCI Yeast Anticancer Drug Screen. Data for the cln2 rad14 strain (AID 165);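 note: 0% = growth equal to vehicle treated cultures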; conditions: S. cerevisiae cln2 rad14 strain, stronger effect = higher value
How it was run: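 Yeast carrying cln2 and rad14 alterations (cell cycle control and DNA damage repair) were exposed to compounds. Growth inhibition was measured against vehicle-treated controls.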

[11] = NCI Yeast Anticancer Drug Screen. Data for the bub3 strain (AID 167); conditions: S. cerevisiae bub3 mutant strain, stronger effect = higher value
How it was run: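 In this screen, a yeast mutant lacking normal mitotic checkpoint function is challenged with compound. Relative growth versus vehicle gives the inhibition value.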

[12] = NCI Yeast Anticancer Drug Screen. Data for the wt2 strain (AID 169);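 note: 0% = growth of vehicle-treated yeast cultures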; conditions: S. cerevisiae wt2 strain growth inhibition, stronger effect = higher value
How it was run: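 Yeast cells were exposed to test compounds, and growth inhibition was measured relative to vehicle-treated controls.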

[13] = NCI Yeast Anticancer Drug Screen. Data for the mlh1 strain (AID 171);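 note: 0% = growth of vehicle-treated control cultures of the same strain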; conditions: S. cerevisiae mlh1 strain growth inhibition, stronger effect = higher value
How it was run: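 Yeast carrying a defined genetic alteration in DNA damage repair or cell cycle control were exposed to test compounds. Growth inhibition was measured relative to vehicle-treated controls.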

[14] = NCI Yeast Anticancer Drug Screen. Data for the sgs1 strain (AID 173);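 note: 0% = growth of vehicle-only control cultures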; conditions: S. cerevisiae sgs1 mutant, stronger effect = higher value
How it was run: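 Yeast mutant strains carrying defined defects in DNA damage repair or cell cycle control were exposed to test compounds. Growth inhibition was scored against vehicle-treated controls.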

[15] = NCI Yeast Anticancer Drug Screen. Data for the mlh1 rad18 strain (AID 175); conditions: S. cerevisiae mlh1 rad18 strain growth inhibition, stronger effect = higher value
How it was run: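 Growth inhibition of the yeast strain was measured after compound exposure and expressed relative to vehicle-treated controls. The strain carries defined defects in DNA damage repair.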

[16] = NCI Yeast Anticancer Drug Screen. Data for the rad18 strain (AID 177); conditions: S. cerevisiae rad18 mutant growth inhibition, stronger effect = higher value
How it was run: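 Yeast carrying a defined DNA damage repair alteration were exposed to compounds. Growth inhibition was expressed relative to vehicle-treated controls.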

[17] = at 5.0 µM (retest, dose inferred, filed as 0.5)
[18] = at 50.0 µM (retest, dose inferred, filed as 5.0)

Measured: growth inhibition

Cc1cc(O)c(C(C)C)cc1C1(c2cc(C(C)C)c(O)cc2C)OC(=O)c2ccccc21
active: [5]; [18] 98% | [5]; at 50.0 µM 94.1% | [6]; [18] 98% | [6]; at 50.0 µM 91.7% | [8]; [18] 98% | [8]; at 50.0 µM 82% | [10]; [18] 97% | [10]; at 50.0 µM 97% | [11]; [18] 98% | [11]; at 50.0 µM 91.1% | [15]; [18] 98% | [15]; at 50.0 µM 91.6%
inactive: [1]; at 1.2 µM -4% | [1]; at 3.7 µM -3% | [1]; at 11.0 µM -5% | [1]; at 33.0 µM -3% | [1]; at 100.0 µM 34% | [2]; at 1.2 µM 2% | [2]; at 3.7 µM 2% | [2]; at 11.0 µM 5% | [2]; at 33.0 µM 1% | [2]; at 100.0 µM 20% | [3]; at 1.2 µM 0% | [3]; at 3.7 µM -1% | [3]; at 11.0 µM 0% | [3]; at 33.0 µM 0% | [3]; at 100.0 µM 0% | [4]; at 1.2 µM -1% | [4]; at 3.7 µM -1% | [4]; at 11.0 µM -2% | [4]; at 33.0 µM -3% | [4]; at 100.0 µM 18% | [5]; at 1.2 µM 3% | [5]; at 3.7 µM 0% | [5]; [17] 17% | [5]; at 11.0 µM 10% | [5]; at 33.0 µM 1% | [5]; at 100.0 µM 36% | [6]; at 1.2 µM 2% | [6]; at 3.7 µM 2% | [6]; [17] 0% | [6]; at 11.0 µM 1% | [6]; at 33.0 µM 4% | [6]; at 100.0 µM 29% | [7]; at 1.2 µM -1% | [7]; at 3.7 µM 1% | [7]; at 11.0 µM -1% | [7]; at 33.0 µM -4% | [7]; at 100.0 µM 33% | [8]; [17] 16% | [9]; at 1.2 µM -3% | [9]; at 3.7 µM -2% | [9]; at 11.0 µM -6% | [9]; at 33.0 µM -5% | [9]; at 100.0 µM 12% | [10]; [17] 51% | [11]; at 1.2 µM -2% | [11]; at 3.7 µM 1% | [11]; [17] -12% | [11]; at 11.0 µM -34% | [11]; at 33.0 µM 16% | [11]; at 100.0 µM 24% | [12]; at 1.2 µM -2% | [12]; at 3.7 µM -4% | [12]; at 11.0 µM -3% | [12]; at 33.0 µM -3% | [12]; at 100.0 µM 31% | [13]; at 1.2 µM 5% | [13]; at 3.7 µM 3% | [13]; at 11.0 µM 3% | [13]; at 33.0 µM -24% | [13]; at 100.0 µM 31% | [14]; at 1.2 µM 2% | [14]; at 3.7 µM 4% | [14]; at 11.0 µM 5% | [14]; at 33.0 µM 2% | [14]; at 100.0 µM 48% | [15]; [17] 9% | [16]; at 1.2 µM 10% | [16]; at 3.7 µM 4% | [16]; at 11.0 µM -2% | [16]; at 33.0 µM 3% | [16]; at 100.0 µM 32%
